Values joined by “and” are separate entries in the source; they are usually repeats but may differ in a detail not shown here. Identical values can stand only once. Inconclusive results are not listed. Active and inactive are the calls of the source. Unless noted, the call rests on the fitted dose curve; in most records, active means well fitted curve in the direction sought with a large enough effect; inconclusive means small, poorly fitted or top-dose-only effect, or another doubt; inactive means no such curve, though single readings can be large; an effect the other way counts as inactive or inconclusive.
Tests used:
[1] = AP1 Signaling Pathway (AID 357; active means well fitted curve in either direction with a large enough effect, not every such curve was filed as active;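 further: ME-180 reporter cells stimulated with EGF at its EC50 level; on the % scale 0 is the no-effect control and ±100 the full control effect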); conditions: ME-180 AP-1-bla reporter, EGF-induced, beta-lactamase ratio, 5 h; at 7.69 µM (top of the series) unless noted
Summary of the method: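 In this screen, ME-180 cells in Opti-MEM with 0.5% dialyzed FBS received EC50 EGF and compound titrations for 5 h. AP-1 reporter beta-lactamase was detected via CCF4 ratio, giving AC50 for positive and negative modulators.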

[2] = biological target: Cytochrome P450 1A2 (Homo sapiens) (UniProt P05177); experiment: p450-cyp1a2 (AID 410; calls by dose curve; further: potency means the concentration at half of the fitted maximal effect;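 on activity change, negative = inhibition: -100% = full effect of reference inhibitor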)
Summary of the method: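 20nM CYP1A2 with 100uM Luciferin-ME (at Km) in 100mM KPO4; compound preincubated 10 min, NADPH regeneration added, 60 min at room temperature. Luciferin quantified by luminescence after detection reagent; normalized to 57 uM furafylline.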

[3] = Stat Signaling Pathway (AID 446; active means well fitted curve in either direction with a large enough effect, not every such curve was filed as active;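 further: ME-180 cervical cancer cells given 40 pM IL-6 alongside compound; SIE-controlled beta-lactamase reporter measured as 460/530 nm FRET emission ratio; on the % scale 0 is the no-effect control and ±100 the full control effect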); conditions: ME-180 SIE beta-lactamase reporter, IL-6 stimulated, 5 h; at 7.69 µM (top of the series) unless noted
Summary of the method: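 ME-180 SIE-bla cells; overnight plating; cpd + IL-6 40 pM, 5 h, 37 C; LiveBLAzer 2.5 h RT; 460/530 nm emission ratio. Normalized to 300 pM IL-6 and 125 nM JAK inhibitor controls.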

[4] = biological target: Glucocorticoid receptor (Homo sapiens) (UniProt P04150); experiment: GR-GFP Redistribution (AID 450;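 active means compounds whose dose series gives a full or clear partial fitted curve of increased nuclear translocation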; further: potency means the concentration at half of the fitted maximal effect); conditions: U2OS GR-GFP nuclear translocation, laser cytometry, 2 h
[5] = biological target: Glucocorticoid receptor (Homo sapiens) (UniProt P04150); experiment: GR-EFC Redistribution (AID 451; calls by dose curve; further: potency means the concentration at half of the fitted maximal effect); conditions: CHO-K1 GR-EFC translocation, beta-gal luminescence, 2 h
Summary of the method: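 Translocation of GR-ED fusion to nuclear EA restores b-gal, read by luminescence after 1 h room-temperature detection. Engineered CHO-K1 biosensor cells, 1,000/well, exposed 2 h at 37 C to titrations up to 46 uM final.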

[6] = biological target: Mitogen-activated protein kinase 10 (Mus musculus) (UniProt Q61831); experiment: JNK3 AlphaScreen Assay (AID 530; active means well fitted curve in either direction with a large enough effect, not every such curve was filed as active;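 further: kinase came from lysate of stimulated human HepG2 cells; signal reports phosphorylation of biotinylated GST-cJun 1-79 at Ser73 with 10 µM ATP; on the % scale 0 is the no-effect control and ±100 the full control effect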)
Summary of the method: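 Compound titrations were preincubated 15 minutes at room temperature with substrate, antibody and pre-activated JNK3-containing HepG2 lysate. Reactions were started with 10 uM ATP and stopped with EDTA-containing bead buffer for AlphaScreen detection.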

[7] = biological target: 3',5'-cyclic-AMP phosphodiesterase 4B (Homo sapiens) (UniProt Q07343); experiment: qHTS Assay for Inhibitors of PDE-IV (AID 607; active means well fitted activation curve with a large enough effect in the main read-out, with a control signal flat, not every such curve was filed as active; further: % of control where 0% means no effect)
Summary of the method: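 ACTOne HEK293 cells carry a modified cAMP-gated CNG channel and express endogenous PDE4; plated 1000 cells/well, compounds up to 22.9 uM final. Membrane-potential dye fluorescence (ex 535/em 590) was read; parental cells received 10 uM forskolin + 100 uM RO 20-1724.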

[8] = biological target: Cytochrome P450 3A4 (Homo sapiens) (UniProt P08684); experiment: qHTS Assay for Activators of Cytochrome P450 3A4 (AID 885); further: nearly all actives have a fitted effect of over 65% in size
Summary of the method: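 20nM CYP3A4 + 25uM Luciferin-PPXE (=KM), 200mM KPO4; cpd 10 min RT; NADPH regen, 60 min RT; stop w/ detection buffer, 20 min; luminescence. Normalized to 57 uM ketoconazole.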

[9] = Primary qHTS for small molecule stabilizers of the endoplasmic reticulum resident proteome: Secreted ER Calcium Modulated Protein (SERCaMP) assay (AID 1508630); further: on the % scale 0 is the no-effect control and ±100 the full control effect
Summary of the method: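 GLuc-SERCaMP-expressing SH-SY5Y cells, pretreated 16 h with compound, are challenged with thapsigargin to empty ER calcium stores; after 4 h, coelenterazine is added directly to the medium and luminescence is imaged.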

[10] = biological target: Rap guanine nucleotide exchange factor 3 (Homo sapiens) (UniProt O95398); experiment: Confirmatory qHTS for agonist of cAMP-regulated guanine nucleotide exchange factor 3 (EPAC1) (AID 1645881); further: nearly all actives have a fitted effect of over 75% in size; further: potency means the concentration at half of the fitted maximal effect;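 on activation: EPAC1 catalysed release of BODIPY-GDP from Rap1B seen as fluorescence loss; 100% = effect of cAMP agonist control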
[11] = biological target: Rap guanine nucleotide exchange factor 4 (Homo sapiens) (UniProt Q8WZA2); experiment: Confirmatory qHTS for agonist of cAMP-regulated guanine nucleotide exchange factor 4 (EPAC2) (AID 1645884);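 further: nucleotide exchange releases bodipy-GDP from Rap1 and this lowers its fluorescence; nearly all actives have a fitted effect of over 65% in size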; further: potency means the concentration at half of the fitted maximal effect
[12] = biological target: Rap guanine nucleotide exchange factor 4 (Homo sapiens) (UniProt Q8WZA2); experiment: Confirmatory qHTS for antagonist of cAMP-regulated guanine nucleotide exchange factor 4 (EPAC2) (AID 1645885); further: nearly all actives have a fitted effect of over 25% in size; further: potency means the concentration at half of the fitted maximal effect
[13] = biological target: Lysosomal acid glucosylceramidase (Homo sapiens) (UniProt P04062); experiment: Glucocerebrosidase-p2 (AID 348; in the data active means potency below about 10 µM; further: potency means the concentration at half of the fitted maximal effect); conditions: purified GBA, blue fluorogenic substrate, 40 min
Summary of the method: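 Compounds titrated from 0.6 nM upwards against 0.2 nM enzyme in pH 5.9 citric acid/KH2PO4, taurocholate, tween-20; blue fluorogenic substrate 80 uM, 40 min room temperature, stopped and read Ex 365/Em 440 for AC50.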

[14] = biological target: Rap guanine nucleotide exchange factor 3 (Homo sapiens) (UniProt O95398); experiment: Confirmatory qHTS for antagonist of cAMP-regulated guanine nucleotide exchange factor 3 (EPAC1) (AID 1645880);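 further: plate controls were DMSO only for no effect and full effect of the ATA control for full effect; nearly all actives have a fitted effect of over 55% in size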
Summary of the method: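 Nucleotide exchange uses 100 nM EPAC1, 250 nM RAP1B-BODIPY-GDP and 50 uM GDP, with compounds in a concentration-titration series. After 5 min at room temperature, fluorescence (480 nm ex/540 nm em) is read every 5 min for 30 min. Data are normalized to control ATA and DMSO.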

[15] = NFAT Signaling Pathway (AID 444; active means well fitted curve in either direction with a large enough effect, not every such curve was filed as active); conditions: Jurkat NFAT-bla M1, carbachol, beta-lactamase ratio, 5 h; at 7.69 µM (top of the series) unless noted
Summary of the method: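 Read-out: CCF4 FRET ratio (460 nm/530 nm) after 1 h RT dye loading, used for %activity and AC50 from titration series. Cells: Jurkat NFAT-β-lactamase/M1 line, treated with compound plus 1 uM carbachol for 5 h, 37 °C.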

[16] = biological target: Dual specificity protein kinase CLK4 (Homo sapiens) (UniProt Q9HAZ1); experiment: qHTS Assay for Inhibitors of CDC-like Kinase 4 (ADP-FP Assay) (AID 1795);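 further: recombinant human CLK4 phosphorylating RS repeat peptide at 1 µM ATP; on the % scale 0 is the no-effect control and ±100 the full control effect; nearly all actives have a fitted effect of over 60% in size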
Summary of the method: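 Clk4 6.25 nM; RS peptide 100 uM; ATP 1 uM; 25 mM Tris pH 7.5, 10 mM MgCl2; 1 h reaction. ADP detected via antibody/orange tracer FP displacement; TG003 positive control.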

[17] = biological target: Ubiquitin carboxyl-terminal hydrolase 1 (Homo sapiens) (UniProt O94782); experiment: Inhibitors of USP1/UAF1: Pilot qHTS (AID 504865); further: nearly all actives have a fitted effect of over 35% in size; further: potency means the concentration at half of the fitted maximal effect
Summary of the method: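 In 50mM HEPES pH 7.8 containing 0.5mM EDTA, 1mM TCEP, 0.1 mg/ml BSA and 0.01% Tween-20, 1nM USP1/UAF1 is exposed to compound for 15 min, then Ub-Rho (150nM final) is added and fluorescence is read over time.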

[18] = biological target: Dual specificity protein kinase CLK4 (Homo sapiens) (UniProt Q9HAZ1); experiment: qHTS Assay for Inhibitors of CDC-like Kinase 4 (ADP-Glo Assay) (AID 1771); further: potency means the concentration at half of the fitted maximal effect; nearly all actives have a fitted effect of over 70% in size
Summary of the method: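 25 nM Clk4 with 100 uM RS repeat peptide and 1 uM ATP (final) in buffer with 2 mM MgCl2, 0.5 mM EGTA, 2.5 mM DTT, 0.01% Triton X-100; 1 h at room temperature; ADP-Glo luminescence for ADP formed.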

3',5'-cyclic-AMP phosphodiesterase 4B (Homo sapiens), sequence (Q07343 whole entry, looked up): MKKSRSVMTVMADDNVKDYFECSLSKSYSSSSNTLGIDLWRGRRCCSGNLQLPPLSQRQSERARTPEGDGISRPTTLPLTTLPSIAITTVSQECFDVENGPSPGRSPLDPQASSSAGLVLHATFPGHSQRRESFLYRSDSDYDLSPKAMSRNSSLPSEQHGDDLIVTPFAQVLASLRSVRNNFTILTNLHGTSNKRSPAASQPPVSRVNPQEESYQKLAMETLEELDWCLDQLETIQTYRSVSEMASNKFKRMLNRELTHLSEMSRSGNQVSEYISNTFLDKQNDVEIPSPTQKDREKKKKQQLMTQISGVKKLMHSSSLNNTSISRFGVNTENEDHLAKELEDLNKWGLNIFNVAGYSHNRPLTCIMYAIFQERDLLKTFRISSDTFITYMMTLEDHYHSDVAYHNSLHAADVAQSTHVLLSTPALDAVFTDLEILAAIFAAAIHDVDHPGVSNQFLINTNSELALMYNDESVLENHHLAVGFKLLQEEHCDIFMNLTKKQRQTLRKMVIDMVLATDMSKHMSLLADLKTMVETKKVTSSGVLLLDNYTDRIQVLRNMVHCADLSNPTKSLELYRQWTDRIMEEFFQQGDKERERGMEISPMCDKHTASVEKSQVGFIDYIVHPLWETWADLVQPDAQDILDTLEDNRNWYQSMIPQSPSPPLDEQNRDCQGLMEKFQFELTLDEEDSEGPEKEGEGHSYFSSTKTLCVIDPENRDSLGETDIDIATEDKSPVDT
Glucocorticoid receptor (Homo sapiens), sequence (P04150 whole entry, looked up, the tested form may be a part): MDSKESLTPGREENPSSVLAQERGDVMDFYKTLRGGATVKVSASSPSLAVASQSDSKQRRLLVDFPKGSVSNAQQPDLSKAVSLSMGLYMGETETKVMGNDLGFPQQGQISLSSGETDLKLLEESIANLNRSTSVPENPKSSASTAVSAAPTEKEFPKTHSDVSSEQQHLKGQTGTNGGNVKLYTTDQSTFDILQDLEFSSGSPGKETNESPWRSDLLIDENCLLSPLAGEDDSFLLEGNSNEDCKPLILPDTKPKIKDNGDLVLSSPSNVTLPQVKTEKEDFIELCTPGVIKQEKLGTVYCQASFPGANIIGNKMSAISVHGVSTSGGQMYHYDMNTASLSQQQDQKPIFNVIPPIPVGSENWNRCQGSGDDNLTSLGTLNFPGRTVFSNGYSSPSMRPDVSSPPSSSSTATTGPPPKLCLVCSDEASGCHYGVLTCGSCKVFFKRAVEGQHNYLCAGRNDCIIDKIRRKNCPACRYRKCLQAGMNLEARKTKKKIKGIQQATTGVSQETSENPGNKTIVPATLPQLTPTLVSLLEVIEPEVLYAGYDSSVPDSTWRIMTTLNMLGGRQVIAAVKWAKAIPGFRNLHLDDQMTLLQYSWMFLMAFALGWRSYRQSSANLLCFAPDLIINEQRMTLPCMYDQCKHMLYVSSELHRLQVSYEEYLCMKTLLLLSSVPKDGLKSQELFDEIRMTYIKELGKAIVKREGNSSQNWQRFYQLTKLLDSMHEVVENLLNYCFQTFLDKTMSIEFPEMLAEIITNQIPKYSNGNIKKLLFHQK
Lysosomal acid glucosylceramidase (Homo sapiens), sequence (P04062 whole entry, looked up): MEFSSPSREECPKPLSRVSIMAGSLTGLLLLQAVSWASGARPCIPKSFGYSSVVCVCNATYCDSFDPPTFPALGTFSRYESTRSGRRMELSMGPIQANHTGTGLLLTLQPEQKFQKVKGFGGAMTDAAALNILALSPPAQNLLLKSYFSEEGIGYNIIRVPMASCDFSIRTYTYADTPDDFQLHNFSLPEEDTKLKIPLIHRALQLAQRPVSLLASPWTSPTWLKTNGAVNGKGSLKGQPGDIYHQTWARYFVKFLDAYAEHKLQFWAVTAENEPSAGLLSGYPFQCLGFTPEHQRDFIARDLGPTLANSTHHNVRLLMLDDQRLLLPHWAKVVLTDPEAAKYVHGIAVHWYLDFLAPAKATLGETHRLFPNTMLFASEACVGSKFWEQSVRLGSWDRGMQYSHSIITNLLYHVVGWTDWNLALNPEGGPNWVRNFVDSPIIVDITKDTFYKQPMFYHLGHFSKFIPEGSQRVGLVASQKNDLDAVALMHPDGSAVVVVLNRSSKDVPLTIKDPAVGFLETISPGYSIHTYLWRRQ
Rap guanine nucleotide exchange factor 3 (Homo sapiens), sequence (O95398 whole entry, looked up): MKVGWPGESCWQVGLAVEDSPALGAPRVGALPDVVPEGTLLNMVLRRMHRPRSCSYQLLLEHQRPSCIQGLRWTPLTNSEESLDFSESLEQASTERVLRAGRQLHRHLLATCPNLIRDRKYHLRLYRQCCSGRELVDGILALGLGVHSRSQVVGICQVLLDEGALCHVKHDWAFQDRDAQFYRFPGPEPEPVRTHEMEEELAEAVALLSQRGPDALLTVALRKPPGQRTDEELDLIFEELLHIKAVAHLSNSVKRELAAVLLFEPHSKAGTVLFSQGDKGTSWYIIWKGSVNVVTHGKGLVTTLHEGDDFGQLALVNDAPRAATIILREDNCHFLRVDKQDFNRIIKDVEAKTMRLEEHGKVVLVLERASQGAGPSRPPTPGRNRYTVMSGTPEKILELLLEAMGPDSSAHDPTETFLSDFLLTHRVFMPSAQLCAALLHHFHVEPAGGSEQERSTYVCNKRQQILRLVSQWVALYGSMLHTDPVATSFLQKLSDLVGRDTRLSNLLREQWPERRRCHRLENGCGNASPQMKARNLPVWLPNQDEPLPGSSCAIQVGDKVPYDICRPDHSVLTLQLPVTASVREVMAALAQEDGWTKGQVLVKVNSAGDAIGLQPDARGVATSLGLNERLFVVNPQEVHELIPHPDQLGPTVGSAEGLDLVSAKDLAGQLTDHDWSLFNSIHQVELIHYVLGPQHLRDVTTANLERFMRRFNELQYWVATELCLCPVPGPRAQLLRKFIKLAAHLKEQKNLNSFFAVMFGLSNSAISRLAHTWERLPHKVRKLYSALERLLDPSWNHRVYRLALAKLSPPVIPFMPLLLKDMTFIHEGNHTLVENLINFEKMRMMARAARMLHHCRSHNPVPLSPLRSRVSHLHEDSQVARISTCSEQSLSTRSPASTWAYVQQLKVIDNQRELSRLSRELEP
Cytochrome P450 1A2 (Homo sapiens), sequence (P05177 whole entry, looked up): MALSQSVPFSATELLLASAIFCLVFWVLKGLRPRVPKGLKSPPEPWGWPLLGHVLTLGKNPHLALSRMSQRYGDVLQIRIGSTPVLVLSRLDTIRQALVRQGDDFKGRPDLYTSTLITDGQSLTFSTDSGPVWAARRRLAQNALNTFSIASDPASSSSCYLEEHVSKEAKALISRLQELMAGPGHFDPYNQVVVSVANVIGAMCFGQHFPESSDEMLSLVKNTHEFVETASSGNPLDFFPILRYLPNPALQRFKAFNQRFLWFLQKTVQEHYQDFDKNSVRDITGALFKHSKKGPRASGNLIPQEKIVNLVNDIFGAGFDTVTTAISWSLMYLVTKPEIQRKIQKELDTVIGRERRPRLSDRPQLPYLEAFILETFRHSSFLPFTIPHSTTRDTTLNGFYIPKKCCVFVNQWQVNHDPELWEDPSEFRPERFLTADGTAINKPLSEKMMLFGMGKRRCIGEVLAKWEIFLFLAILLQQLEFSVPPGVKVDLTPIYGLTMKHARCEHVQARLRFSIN
Rap guanine nucleotide exchange factor 4 (Homo sapiens), sequence (Q8WZA2 whole entry, looked up): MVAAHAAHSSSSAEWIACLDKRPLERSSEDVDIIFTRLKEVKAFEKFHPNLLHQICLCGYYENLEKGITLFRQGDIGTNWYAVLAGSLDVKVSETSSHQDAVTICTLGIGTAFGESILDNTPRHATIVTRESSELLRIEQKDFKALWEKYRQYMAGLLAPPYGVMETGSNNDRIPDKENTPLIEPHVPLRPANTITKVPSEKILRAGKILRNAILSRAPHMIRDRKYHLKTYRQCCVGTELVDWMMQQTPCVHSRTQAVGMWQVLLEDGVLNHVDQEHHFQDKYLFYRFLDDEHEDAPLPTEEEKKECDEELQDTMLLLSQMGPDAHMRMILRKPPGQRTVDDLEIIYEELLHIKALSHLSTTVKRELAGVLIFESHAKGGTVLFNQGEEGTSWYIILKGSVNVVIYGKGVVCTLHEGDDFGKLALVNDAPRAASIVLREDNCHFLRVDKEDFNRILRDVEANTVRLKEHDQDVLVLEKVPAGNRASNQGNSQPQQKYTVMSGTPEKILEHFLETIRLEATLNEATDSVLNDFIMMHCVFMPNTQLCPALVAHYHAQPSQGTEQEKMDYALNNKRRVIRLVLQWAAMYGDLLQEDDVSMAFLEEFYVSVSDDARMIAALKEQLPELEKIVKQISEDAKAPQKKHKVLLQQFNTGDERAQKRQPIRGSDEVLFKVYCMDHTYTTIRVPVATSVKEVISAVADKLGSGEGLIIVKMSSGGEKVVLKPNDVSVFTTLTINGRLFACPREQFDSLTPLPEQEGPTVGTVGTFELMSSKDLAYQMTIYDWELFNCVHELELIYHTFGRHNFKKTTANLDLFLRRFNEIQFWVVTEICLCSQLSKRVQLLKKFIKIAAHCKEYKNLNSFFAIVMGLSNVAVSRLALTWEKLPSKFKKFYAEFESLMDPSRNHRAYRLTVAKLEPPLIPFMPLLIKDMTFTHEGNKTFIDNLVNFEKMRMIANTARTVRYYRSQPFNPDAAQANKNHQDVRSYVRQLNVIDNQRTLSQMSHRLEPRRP
Dual specificity protein kinase CLK4 (Homo sapiens), sequence (Q9HAZ1 whole entry, looked up): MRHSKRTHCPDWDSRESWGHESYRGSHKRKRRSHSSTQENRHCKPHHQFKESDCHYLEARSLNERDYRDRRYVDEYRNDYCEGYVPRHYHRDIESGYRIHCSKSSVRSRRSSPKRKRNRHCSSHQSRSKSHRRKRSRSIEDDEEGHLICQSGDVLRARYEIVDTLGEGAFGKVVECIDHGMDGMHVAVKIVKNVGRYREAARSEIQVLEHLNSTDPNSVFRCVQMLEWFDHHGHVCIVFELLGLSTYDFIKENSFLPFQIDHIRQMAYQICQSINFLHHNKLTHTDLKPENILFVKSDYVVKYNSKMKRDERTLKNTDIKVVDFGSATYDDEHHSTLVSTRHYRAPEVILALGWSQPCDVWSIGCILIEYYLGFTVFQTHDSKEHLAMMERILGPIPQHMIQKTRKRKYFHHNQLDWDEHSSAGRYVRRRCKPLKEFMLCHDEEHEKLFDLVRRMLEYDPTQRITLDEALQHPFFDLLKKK

Cc1c(CC(C)(C)C(=O)O)n(Cc2ccc(Cl)cc2)c2ccc(F)cc12
inactive: activity change, negative = inhibition [1] -22.4% [at 38 µM] | activity, negative = inhibition [3] -0.406% [at 38 µM] | Potency [4] > 46 µM | Potency [5] > 46 µM | Potency [6] | Potency [7] | Potency [8] | outcome [9] | Potency [10] | Potency [11]
active: Potency [2] 12.6 µM and 15.8 µM | Potency [12] 27.8 µM

COC(=O)N1CCC2(CC1)CCN(c1cccc(-c3ccccc3)c1)CC2
inactive: Potency [13] > 11.4 µM | activity change, negative = inhibition [1] -18.3% | Potency [2] | activity, negative = inhibition [3] 13% | Potency [5] > 46 µM | Potency [6] | Potency [7] | outcome [9] | Potency [14] | Potency [10] | Potency [11]

COc1cccc(Nc2ncc3nc(-c4cccs4)c(=O)n(-c4ccccc4)c3n2)c1
inactive: Potency [13] > 11.4 µM | activity change, negative = inhibition [1] -24.2% | activity change, negative = inhibition [15] -15.6% | activity, negative = inhibition [3] 3.1% | Potency [5] > 46 µM | Potency [6] | Potency [7] | Potency [16] | outcome [9] | Potency [14] | Potency [12]
active: Potency [2] 3.16 µM | Potency [17] 35.5 µM | Potency [10] 70.6 µM

COc1ccc(Oc2ncc3ncc(=O)n(Cc4ccc(F)cc4)c3n2)cc1
inactive: Potency [13] > 11.4 µM | activity change, negative = inhibition [1] -18.4% | activity change, negative = inhibition [15] -10.2% | activity, negative = inhibition [3] -0.377% | Potency [4] > 9.22 µM | Potency [5] > 46 µM | Potency [6] | outcome [9] | Potency [14] | Potency [10]

COCCn1c(=O)c(-c2cccs2)nc2cnc(Nc3ccccc3)nc21
inactive: Potency [13] > 11.4 µM | activity change, negative = inhibition [1] 5.47% | activity, negative = inhibition [3] 14.8% | Potency [6] | outcome [9] | Potency [14] | Potency [10] | Potency [12]

c1csc(CNc2ccnc(-c3ccc4c(c3)OCO4)n2)c1
active: Potency [2] 0.316 µM | Potency [18] 22.4 µM
inactive: activity change, negative = inhibition [15] 11.2% | activity, negative = inhibition [3] -12.2% | Potency [4] > 46 µM | Potency [5] > 46 µM | Potency [6] | Potency [8] | Potency [17] | outcome [9] | Potency [14] | Potency [12]

O=c1c(-c2cc(F)cc(F)c2)nc2cnc(N3CCOCC3)nc2n1-c1ccccc1
inactive: Potency [13] > 11.4 µM | Potency [4] > 9.22 µM | Potency [6] | Potency [7] | outcome [9] | Potency [14] | Potency [12]
active: Potency [2] 5.01 µM

C=CC(C)(C)c1c2c(c(O)c3c(=O)c4ccc(O)c(O)c4oc13)C=CC(C)(C)O2
inactive: outcome [9] | Potency [10] | Potency [11]

COc1ccc(-c2nc3cnc(Nc4ccccc4)nc3n(CCC#N)c2=O)cc1
inactive: Potency [13] > 11.4 µM | activity change, negative = inhibition [1] -3.18% | activity, negative = inhibition [3] -4.64% | Potency [5] > 46 µM | Potency [6] | outcome [9] | Potency [14] | Potency [12]
active: Potency [2] 0.501 µM | Potency [11] 70.6 µM
